# Source: PubChem BioAssay AID1259372 (The Scripps Research Institute Molecular Screening Center, 2018)
# Hit rate of the full screen: of about 4,700 compounds, about 760 (16%) were called active. These entries were drawn from the full list. Values without a mark were called inactive.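 The calls were made as follows: active = inhibition above a cutoff derived from the DMSO control wells (cut at about 28% in these data); inactive = the rest.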
# Biological target: Microphthalmia-associated transcription factor (Homo sapiens) (UniProt O75030)
# Sequence (O75030 whole entry, looked up): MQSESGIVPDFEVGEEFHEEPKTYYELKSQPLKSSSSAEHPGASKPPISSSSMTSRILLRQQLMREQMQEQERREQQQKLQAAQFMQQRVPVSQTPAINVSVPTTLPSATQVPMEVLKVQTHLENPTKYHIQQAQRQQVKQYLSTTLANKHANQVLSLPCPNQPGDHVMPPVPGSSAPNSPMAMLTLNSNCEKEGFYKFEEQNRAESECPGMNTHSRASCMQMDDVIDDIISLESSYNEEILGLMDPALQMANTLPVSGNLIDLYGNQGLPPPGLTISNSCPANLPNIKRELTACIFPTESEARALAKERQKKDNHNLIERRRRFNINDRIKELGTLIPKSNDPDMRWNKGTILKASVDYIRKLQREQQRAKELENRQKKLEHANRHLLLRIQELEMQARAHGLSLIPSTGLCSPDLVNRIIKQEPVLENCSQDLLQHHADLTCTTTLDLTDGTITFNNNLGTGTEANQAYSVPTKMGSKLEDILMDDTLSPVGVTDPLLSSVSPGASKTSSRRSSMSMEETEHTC
# Assay: MITF inhibitors, retest of hits, confirmation, biochemical, AlphaScreen, triplicate (AID 1259372)
# Conditions: AlphaScreen MITF homodimerization, biotin/His-MITF beads; at 2.6 µM; stronger effect = higher value
row,Structure (SMILES),inhibition
1,O=S(=O)(c1ccc(Br)cc1Cl)N1CCN(CCc2ccncc2)CC1,11.6%
2,COc1cccc(CN2CCN(CCCc3ccccc3)CC2CCO)c1 (stereo unspecified),-0.58%
3,COc1ccc(CN2CCN(Cc3ccccc3C(F)(F)F)CC2)cc1OC,24.4%
4,COc1cc(Nc2ncnc3c2nc(N2CCOCC2)n3C(C)C)cc(OC)c1OC,-3.35%
5,COc1ccc(-c2nc(Nc3cc(OC)c(OC)c(OC)c3)c3[nH]cnc3n2)cc1,14%
6,COc1ccc(OCCCC(=O)Oc2ccc(OC)cc2)cc1,4.29%
7,COCc1nc2ccccc2n1CCc1noc(-c2ccco2)n1,6.8%
8,CCNc1nc(NCC)nc(C(=O)O)n1,54.9% (active)
9,COc1cccc(OC)c1C(=O)N1CCN(Cc2ccccc2F)CC1,6.68%
10,COc1cc(CN2CCN(Cc3ccc(C)cc3)CC2)c([N+](=O)[O-])cc1OC,6.72%
11,O=C(OCCN1CCOCC1)c1c(Cl)nc2sccn12,9.99%
12,O=C(Nc1ccc2c(c1)OCO2)C(c1ccccc1)N(Cc1ccccc1)Cc1ccccc1 (stereo unspecified),-3.96%
13,O=[N+]([O-])c1ccccc1CN1CCN(Cc2cccnc2)CC1,14.6%
14,O=C(Nc1ccc(-c2ccncc2)c(C(F)(F)F)c1)C1COc2ccccc2O1 (stereo unspecified),42.5% (active)
15,COc1cccc(OC)c1C(=O)N1CCN(Cc2cccnc2)CC1,-5.41%
16,COc1ccc(C(=O)N2CCN(Cc3ccccc3C(F)(F)F)CC2)cc1OC,3.61%
17,O=C(c1cccs1)N1CCC(N2CCN(Cc3ccccc3)CC2)CC1,1.58%
18,Cc1ccccc1NC(=O)NCCOc1cc(N2CCCC2)ncn1,6.75%
19,CCSc1ccccc1C(=O)N1CCN(c2ccc(-c3ccccn3)nn2)CC1,111% (active)
20,CCOc1ccc(CN2CCCN(C)CC2)cc1,5.9%
21,COc1ccc(C2C(C(C)=O)=C(C)N=C3SCC(=O)N32)c(OC)c1 (stereo unspecified),-3.48%
22,CCCn1c(C)cc(-c2csc(NC(=O)Cc3ccsc3)n2)c1C,21.7%
23,CN1CCN(CCC(=O)N/N=C/c2ccsc2)CC1,-0.75%
24,O=C(O)C1C2C=CC(O2)C1C(=O)Nc1nccs1 (stereo unspecified),-0.18%
25,Cc1cc(OCCN2CCN(C)CC2)ccc1C(C)C,-2.72%
26,CN(C)CC(C)(C)CNCc1nnc(-c2ccccc2)o1,-4.13%

row,Structure (SMILES),inhibition
1,CS(=O)(=O)N1CCN(Cc2cccc(Cl)c2)CC1,-2.19%
2,COc1ccc2c(c1)CC(c1nc(Nc3ccc4cnccc4c3)c3ccccc3n1)CO2 (stereo unspecified),58.2% (active)
3,O=C(NN1C(=O)c2ccccc2C1=O)c1cccc(F)c1,-16%
4,COc1ccc(CN2CCN(Cc3cccnc3)CC2)cc1OCc1ccccc1,3.98%
5,COc1ccc2c(c1)CC(C(=O)Nc1ccc(-c3cn[nH]c3)cc1OCc1ccccc1)CO2 (stereo unspecified),56% (active)
6,CC1CCCC(N2CCN(Cc3ccccc3Cl)CC2)C1 (stereo unspecified),-6.77%
7,COc1ccc(CN2CCCC(C(=O)N3CCCCC3)C2)cc1 (stereo unspecified),-32.4%
8,CCOc1ccc(CN2CCN(C(=O)c3cccc(Cl)c3)CC2)cc1,-0.91%
9,Fc1ccc(CN2CCN(C3CCCC3)CC2)cc1,5.12%
10,CCN1CCN(CCOCCOc2ccc([N+](=O)[O-])cc2)CC1,3.04%
11,COc1ccc(OC)c(CN2CCN(Cc3ccccc3OC)CC2)c1,10.6%
12,COC(=O)CSc1nc(C2CC2)nc2ccccc12,5.56%
13,CC[C@@H]1NC(=O)[C@H]2CN(C(=O)NCc3ccccc3)CCN2C1=O,73.6% (active)
14,O=C1c2ccccc2C(O)N1Cc1ccccc1Cl (stereo unspecified),-9.08%
15,CN(CCc1ccccn1)CC(=O)N1CCc2ccccc21,12.3%
16,CC(=O)c1cccc(N2C(=O)c3cccnc3C2=O)c1,0.46%
17,COc1cccc(C(=O)N2CCN(Cc3cc(OC)c(OC)cc3OC)CC2)c1,0.86%
18,COc1cccc(CN2CCN(C(=O)c3ccccc3F)CC2)c1,-1.9%
19,Cc1ccc(NC(=O)COC(=O)CCC(=O)Nc2sc3c(c2C(N)=O)CCC3)cc1F,87.4% (active)
20,O=C(O)CCCCCNC(=O)/C(=C\c1ccco1)NC(=O)c1ccccc1,25.9%
21,COCCCN1C(=O)c2cccc3c(C(=O)c4ccccc4)ccc(c23)C1=O,10.4%
22,COc1cc2nc(-c3cccc(C(C)=O)c3)nc(N)c2cc1OC,-8.94%
23,CCCS(=O)(=O)N1CCN(Cc2cccc(Cl)c2)CC1,4.65%
24,COc1ccc(CN2CCN(Cc3ccccc3C)CC2)c(OC)c1OC,-1.26%
25,CCc1ccc(NC(=O)CS(=O)CC(=O)NCCCc2ccccc2)cc1 (stereo unspecified),44.5% (active)
